About 14,000 (4.5%) of roughly 310,000 compounds showed an effect of 50% or more. The effect is printed as a negative number. The entries come from a sample that favours strong results as a whole.
Biological target: human ether-à-go-go-related gene (hERG) potassium channel (human, UniProt Q12809)
Assay: primary screen, population patch clamp on CHO cells stably expressing hERG; higher = less effect of the substance
Protocol: Briefly, Chinese hamster ovary (CHO) cells stably expressing the hERG channel were dislodged from tissue culture flasks and dispensed into PPC plates. […] During the recording, background leak currents were estimated by a 100 ms step to -80 mV from an initial holding potential of -70 mV and subtracted from the subsequent current measurement. The campaign was conducted in two phases using slight differences in recording protocol. In the first phase, the initial voltage pulse used a 100 ms step to -30 mV from a holding potential of -70 mV, a 2 s conditioning step to +25 mV, and a 2 s test step to -30 mV. During the second phase of the screen, the potential during the conditioning step was raised to +45 mV. In both phases of the campaign, a secondary voltage pulse was applied using the same parameters as the second phase initial pulse. The initial and secondary pulses were applied in the absence of compound, and upon application of 1 μM and 10 μM test concentrations. […]
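Further: peak tail current of the secondary pulse compared with the same well before compound.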

human ether-à-go-go-related gene (hERG) potassium channel, sequence (Q12809 whole entry, looked up): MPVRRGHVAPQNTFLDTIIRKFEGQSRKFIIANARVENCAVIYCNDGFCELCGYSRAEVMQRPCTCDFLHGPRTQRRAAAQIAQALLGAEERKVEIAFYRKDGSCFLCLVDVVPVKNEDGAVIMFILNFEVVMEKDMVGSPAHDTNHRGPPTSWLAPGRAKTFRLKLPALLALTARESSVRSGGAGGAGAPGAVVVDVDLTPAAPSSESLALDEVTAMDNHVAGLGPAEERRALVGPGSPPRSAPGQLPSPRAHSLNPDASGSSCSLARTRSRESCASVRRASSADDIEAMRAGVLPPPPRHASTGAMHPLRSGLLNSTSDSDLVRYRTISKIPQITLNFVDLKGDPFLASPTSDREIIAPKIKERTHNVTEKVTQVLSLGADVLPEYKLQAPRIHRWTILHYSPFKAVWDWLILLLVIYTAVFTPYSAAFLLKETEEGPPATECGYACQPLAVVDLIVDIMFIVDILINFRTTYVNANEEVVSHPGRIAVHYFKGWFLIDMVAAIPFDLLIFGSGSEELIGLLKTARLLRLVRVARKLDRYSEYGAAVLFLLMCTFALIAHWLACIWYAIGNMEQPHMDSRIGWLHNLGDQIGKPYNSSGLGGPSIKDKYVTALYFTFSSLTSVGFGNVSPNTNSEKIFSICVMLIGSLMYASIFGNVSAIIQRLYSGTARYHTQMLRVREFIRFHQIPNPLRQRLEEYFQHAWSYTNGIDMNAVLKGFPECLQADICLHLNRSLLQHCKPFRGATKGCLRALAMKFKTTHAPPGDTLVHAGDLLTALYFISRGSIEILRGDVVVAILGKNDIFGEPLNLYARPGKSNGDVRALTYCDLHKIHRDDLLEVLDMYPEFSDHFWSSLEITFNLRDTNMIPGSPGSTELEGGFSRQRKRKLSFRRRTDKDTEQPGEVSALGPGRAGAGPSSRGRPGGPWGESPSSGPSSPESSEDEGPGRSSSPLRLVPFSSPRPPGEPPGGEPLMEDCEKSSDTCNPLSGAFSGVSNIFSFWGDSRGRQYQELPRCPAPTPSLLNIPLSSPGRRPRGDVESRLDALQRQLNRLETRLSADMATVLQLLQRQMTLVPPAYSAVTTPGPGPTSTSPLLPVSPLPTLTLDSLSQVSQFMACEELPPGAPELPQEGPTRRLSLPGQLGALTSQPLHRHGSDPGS

Row | Structure (SMILES) | hERG current change (%, negative = inhibition) at 10uM [%]
1 | COc1ccc(-c2nc3oc4cc(OC)ccc4c(=O)c3c(=O)n2Cc2ccco2)cc1 | -27.5
2 | CCCN1C2CCCC1CC(NC(=O)c1cccc(OC)c1)C2 (centres unmarked) | -16.4
3 | COc1ccc(NC(=O)Cn2c(C)cc(=O)c3ccccc32)cc1 | -7.76
4 | COc1ccc(-n2cc(-c3ccccc3)[n+]3c2CCCCC3)cc1.[Br-] | -19.3
5 | Cn1c(NC(=O)c2ccco2)c(-c2ccccc2)c(=O)c2ccccc21 | 13.6
6 | CC(C)Cc1ccc(C(C)C(=N)N)cc1.Cl (centres unmarked) | -6.14
7 | O=C(Cc1ccc(Br)cc1)NC1CCN(Cc2ccccc2)CC1 | -56
8 | Cc1cc(F)ccc1NC(=S)NC1CCCC1 | 17.9
9 | CC(=O)NCCC(=O)Nc1cc(S(=O)(=O)N2CCOCC2)ccc1Oc1ccc(F)cc1 | -30.5
10 | CCN(CC)c1ccc(C2C(C(C)=O)C(=O)CC(C)(O)C2C(C)=O)cc1 (centres unmarked) | -13.4
11 | Nc1cc(=O)[nH]c(SCC(=O)NC2CCCc3ccccc32)n1 (centres unmarked) | 0.0692
12 | CCn1c(=O)c2ccccc2n(Cc2ccc([N+](=O)[O-])cc2)c1=O | -77
13 | CCN(Cc1ccccc1)S(=O)(=O)c1ccc(C(=O)N(CCCN(C)C)c2nc3c(F)cccc3s2)cc1.Cl | -66.3
14 | Cc1ccc(C(=O)C2CN(C)CC2C(=O)c2ccc(C)cc2)cc1 (centres unmarked) | -57
15 | CC1CC(C)CN(S(=O)(=O)N2CCCC(C(=O)NC(C)c3ccccc3)C2)C1 (centres unmarked) | 3.1
16 | COc1ccccc1NC(=O)c1ccccc1NC(=O)c1cc(Cl)ccc1NC(=O)c1ccco1 | 2.97
17 | COc1ccccc1C(CNC(=O)c1cccc(NS(=O)(=O)c2ccc(C)c(F)c2)c1)N1CCCC1 (centres unmarked) | -40.9
18 | COc1ccccc1/C=C(/C#N)C(=O)O | 18.5
19 | CCCCCOc1ccc(CSc2ncn[nH]2)cc1 | -17.4
20 | CCOC(=O)N1CCN(CCC(=O)Nc2ccc(F)c(F)c2)CC1 | 0.204
21 | CCn1cc(C(=O)NCCN(CC(C)C)CC(C)C)c(=O)c2cc(S(=O)(=O)N3CCOCC3)ccc21 | -14.1
22 | CN(C)c1ccc(C=NCCc2ccc(S(N)(=O)=O)cc2)cc1 | 6.19
23 | CNCCOc1ccccc1-c1ccccc1.O=C(O)C(=O)O | -5.68
24 | COc1ccc(C(=O)Nc2ccccc2N2CCN(C(=O)c3ccccc3)CC2)cc1Br | -8.68
25 | Cc1cc(O)c2c(C)c(CC(=O)N3CCN(C(=O)C4COc5ccccc5O4)CC3)c(=O)oc2c1 (centres unmarked) | -28

Row | Structure (SMILES) | hERG current change (%, negative = inhibition) at 10uM [%]
26 | O=C1C2Sc3[nH]c(=O)sc3C(c3ccccc3)C2C(=O)N1c1ccccc1 (centres unmarked) | -2.84
27 | CCN1CCN(c2ncc(C(=O)Nc3c(F)cc(F)cc3Br)c3ccccc23)CC1 | -60
28 | Cc1ncc(S(=O)(=O)C(C)(C)C)c(N)n1 | 2.37
29 | O=C(O)c1ccccc1-c1ccccc1C(=O)Nc1ccc2c(c1)[nH]c(=O)c1ccccc12 | 24.5
30 | O=C(CN(C(=O)CCC(=O)Nc1ccccn1)c1cccc(F)c1)NCc1ccc(F)cc1 | -4.26
31 | Cc1ccccc1C1CC(c2ccc(Br)cc2)Nc2nc(N)nn21 (centres unmarked) | -52.3
32 | Cc1cc(C)cc(NC(=O)CSc2ccc(-c3ccco3)nn2)c1 | -28.8
33 | CC(OC(=O)/C=C/c1ccco1)C(=O)NC1CCCCC1C (centres unmarked) | -3.2
34 | CN(c1ccc(C(=O)N2CCOCC2)cc1)S(=O)(=O)c1cccs1 | 29
35 | CN(C(=S)NC(=O)C1(C)CC1(Cl)Cl)c1ccccc1 (centres unmarked) | 16.7
36 | CCN(CCNC(=O)C1CCCN(Cc2nc(-c3ccc(OC)cc3)oc2C)C1)c1ccccc1 (centres unmarked) | -28.1
37 | Cl.O=C(NC1CCN(Cc2ccccc2)CC1)c1cc(-c2ccccn2)nc2ccccc12 | -69.4
38 | Cc1ccc(Cl)cc1NS(=O)(=O)c1ccc2oc(=O)ccc2c1 | -25.7
39 | Cc1cc(OCC(=O)N2C[C@H]3C[C@@H](C2)c2cccc(=O)n2C3)c2c(C)c(C)c(=O)oc2c1 | 0.123
40 | Nc1c2c(nc3cccc(Cl)c13)N(c1ccccc1)CC2 | 31.7
41 | Cc1ccc(C)c(-c2ccc(=O)n(Cc3c(F)cccc3Cl)n2)c1 | 3.88
42 | CCOC(=O)c1ccc(NC(=O)CN(C)S(=O)(=O)c2ccc(OC)cc2)cc1 | 6.82
43 | Cc1ccccc1OCC(=O)NCCc1nc2ccccc2[nH]1 | -9.27
44 | Cc1nc(-n2nnc3ccccc32)c2c3c(sc2n1)CCCC3 | -50.1
45 | O=C(CSc1nnc(-c2ccccc2)n1-c1ccc(Cl)cc1)N/N=C/c1ccco1 | -55
46 | COc1cccc(OC)c1OCC(O)CN1CCN(c2ccc(F)cc2)CC1.Cl (centres unmarked) | -74.9
47 | Cc1ccc(-c2c(NC(=O)c3ccco3)oc3ccccc3c2=O)cc1 | 10.1
48 | O=C1N(Cc2cccc(Cl)c2)C[C@@H]2C[C@@H](c3ccsc3)N3CCC[C@@]123 | -60.1
49 | O=C(OCC(=O)N1CCCC1=O)c1nc(Cl)ccc1Cl | 5.78
50 | CC1CN(c2ncnc3c2c(-c2ccccc2)cn3-c2ccc(F)cc2)CC(C)O1 (centres unmarked) | 12
